Assay results as given in PubChem BioAssay (NCATS).
Inconclusive results are not listed. Unmarked numbers belong to inactive results. Calls of active or inactive are those of the source. Calls follow the shape of the dose curve; as a rule, active = well fitted cell-killing curve with a large enough effect in the repeat runs; inconclusive = weak or mixed curves, or effect the other way; inactive = flat fitted curve, though single readings scatter.

Assay: qHTS assay for small molecule antagonists of the retinoid-related orphan receptor gamma (ROR-gamma) signaling pathway - cell viability counter screen (AID 720652);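 also: compound exposure lasted 16 hr before ATP read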
Conditions: RORgamma reporter cell line viability counter screen; series mostly up to 92.2 µM; activity change, negative = cytotoxicity: at the top concentration
Source text: National Center for Advancing Translational Sciences [NCATS]
NIH Chemical Genomics Center [NCGC]
National Institutes of Environmental Health Sciences [NIEHS]
National Toxicology Program [NTP]
Nuclear steroid hormone receptors are involved in many biological processes including inflammatory responses, cell proliferation, and apoptosis. Environmental factors or compounds disrupting these nuclear receptor pathways and gene expression may promote susceptibility to immunotoxicants and autoimmune diseases. One important group of these expression factors are the retinoid-related orphan receptors. To assess compounds that may interfere with the retinoid-related orphan receptor gamma (ROR-gamma) transcription factor, a cell-based luciferase assay was used.
The CHO cell-based assay utilizes a TET-inducible ROR expression factor and ROR response element-LUC reporter gene. Reporter activity was induced using doxycycline and measured after 16hr incubation. Luminescence was read using Viewlux (PerkinElmer), where a decrease in reporter activity would show a decrease in luminescence. The cytotoxicity of the compounds against ROR response-Luc reporter gene cell line was quantified by measuring the intracellular ATP content.
1,000 cells in 4 uL/well were dispensed into white wall/solid bottom 1536-well plates using a Multidrop Combi (Thermo Scientific) dispenser. Following incubation at 37 C and 5% CO2 for 5 hr, 23 nL compound or DMSO vehicle were transferred by a pin tool, then the plates were treated with 1 ul doxycycline to induce reporter gene activity. After 16 hr incubation at 37 C and 5% CO2, 5 uL/well of CellTiter-Glo reagent (Promega) was then added to each plate using a Flying Reagent Dispenser and incubated at room temperature for 30 min. The luminescence intensity was quantified on a ViewLux plate reader (PerkinElmer).
% is scaled to controls: 0 for no effect and ±100 for the full control effect; potency is read from the fitted curve at half-maximal effect.

SMILES	activity change, negative = cytotoxicity [%]	Potency
Cc1ccc2ncccc2c1	2.81	–
CCNc1cc(O)ccc1C	-1.43	–
CCCOCC(C)OCC(C)O (stereo not given)	1.59	–
COc1ccc(N)c(OC)c1	-16.5	–
c1ccc(Oc2ccccc2)cc1	-11.6	–
CCC(O)C(C)(C)C (stereo not given)	0.851	–
Cc1ccc(C(C)(C)C)cc1	0.088	–
CNC(=O)N(c1ccccc1)c1ccccc1	-14.9	–
CC(C)Cc1nccs1	7.77	–
O=C1NC(=O)c2cc([N+](=O)[O-])ccc21	4.67	–
Nc1cccc(N)c1	-10.1	–
O=C(O)c1ccccc1C(=O)O	3.78	–
C=Cc1ccccn1	-0.168	–
C1CCOC1	0.434	–
CC1(N)CCC(C(C)(C)N)CC1 (stereo not given)	3.26	–
C=C(C)C(=O)OCC(C)C	9.46	–
CCCCCCCCC	12.3	–
C=C(C)C(=O)OCCCCCCCCCC	-0.0688	–
Cc1cccc2sc(N)nc12	-8.64	–
NC(=S)NNC(N)=S	-4.19	–

SMILES	activity change, negative = cytotoxicity [%]	Potency
N#CCc1ccccc1[N+](=O)[O-]	3.96	–
CCCCCNCCCCC	-7.12	–
O=C1OC(=O)c2cc([N+](=O)[O-])ccc21	0.0818	–
CC(=O)OCCC(C)C	-16.7	–
Clc1ccc(Cl)c(Cl)c1Cl	7.98	–
FC(F)(F)c1ccccc1Cl	-8.57	–
CCC1CO1 (stereo not given)	-4.07	–
CC(=O)Nc1ccccc1C	3.92	–
O=Cc1ccc(CO)o1	1.68	–
CC(=O)Nc1cccc(N)c1	-16.5	–
CCCCC(CC)CO (stereo not given)	10.2	–
CCCCC/C=C/C=C/C=O	–	23.7 µM (active)
CC(=O)OCc1ccco1	11.5	–
Cc1ccco1	4.39	–
C=CCOC(=O)CCCCCCCC	-8.62	–
O=C1CCCCC1	3.69	–
Cc1ccc(Cl)cc1N	-10.8	–
Clc1ccccn1	9.01	–
Nc1nc(CC(=O)O)cs1	8.58	–
ClC/C=C/CCl	6.32	–
